Compounds without any hit were thinned out: in the full panel of roughly 79,000, 15% have a hit. The source made the active and inactive calls. Cut-off read from the data, not from the text of the source: active = growth inhibition above about 70%; inactive = the rest.
Key:
[1] = NCI Yeast Anticancer Drug Screen. Data for the rad52 strain (AID 147);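 note: 0% = growth of vehicle-treated control cultures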; details: S. cerevisiae rad52 mutant growth inhibition, hits give high values
Outline: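 Growth of repair-deficient yeast cells was compared between compound-treated and vehicle-treated cultures to give percent inhibition.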

[2] = NCI Yeast Anticancer Drug Screen. Data for the wt1 strain (AID 149);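 note: 0% = growth of vehicle-treated wt1 cultures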; details: S. cerevisiae wt1 strain (SPY 50644) growth inhibition, hits give high values
Outline: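 Growth inhibition read against vehicle controls after compound exposure of the wt1 yeast strain.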

[3] = NCI Yeast Anticancer Drug Screen. Data for the rad50EPP+ strain (AID 151);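 note: 0% = growth of vehicle-treated control cultures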; details: S. cerevisiae rad50 mutant strain, hits give high values
Outline: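 Measured: growth inhibition of rad50EPP+ yeast. Reference: vehicle-treated controls. Screen uses strains with defined genetic alterations in DNA damage repair or cell cycle control.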

[4] = NCI Yeast Anticancer Drug Screen. Data for the mgt1 strain (AID 153); details: S. cerevisiae mgt1 mutant growth inhibition, hits give high values
Outline: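 Compounds were applied to mgt1 mutant yeast, and growth was then compared against vehicle-treated control cultures to give percent inhibition.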

[5] = NCI Yeast Anticancer Drug Screen. Data for the rad50 strain (AID 155);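 note: 0% = growth of vehicle-only cultures of the same strain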; details: S. cerevisiae rad50 strain growth inhibition, hits give high values
Outline: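 Readout: growth inhibition relative to vehicle-treated cultures. Compound exposure was carried out in a genetically defined yeast strain deficient in DNA damage repair.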

[6] = NCI Yeast Anticancer Drug Screen. Data for the mec2-1 strain (AID 157); details: S. cerevisiae mec2-1 strain, hits give high values
Outline: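 Compounds were applied to mec2-1 yeast cells. Their growth was then compared with that of vehicle-treated cultures to give growth inhibition.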

[7] = NCI Yeast Anticancer Drug Screen. Data for the rad14 strain (AID 159);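 note: 0% = growth of vehicle-treated control cultures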; details: S. cerevisiae rad14 strain growth inhibition, hits give high values
Outline: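 Growth inhibition vs vehicle controls; genetically altered yeast strain (DNA damage repair defect) treated with test compounds.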

[8] = NCI Yeast Anticancer Drug Screen. Data for the sgs1 mgt1 strain (AID 161);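 note: 0% = growth of cultures given vehicle only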; details: S. cerevisiae sgs1 mgt1 strain, hits give high values
Outline: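 Growth of a repair-deficient yeast mutant was monitored after compound treatment and expressed as inhibition relative to vehicle-treated cultures.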

[9] = NCI Yeast Anticancer Drug Screen. Data for the CLN2oe strain (AID 163);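 note: 0% = growth of vehicle-only control cultures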; details: S. cerevisiae CLN2oe strain, hits give high values
Outline: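 Cells of an engineered yeast line with disturbed cell-cycle regulation are treated with compound. Inhibition of growth is then calculated relative to the vehicle-treated reference.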

[10] = NCI Yeast Anticancer Drug Screen. Data for the cln2 rad14 strain (AID 165);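 note: 0% = growth equal to vehicle treated cultures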; details: S. cerevisiae cln2 rad14 strain, hits give high values
Outline: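 Strain: cln2 rad14 yeast, altered in cell cycle control and DNA damage repair. Read-out: growth inhibition vs vehicle.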

[11] = NCI Yeast Anticancer Drug Screen. Data for the bub3 strain (AID 167); details: S. cerevisiae bub3 mutant strain, hits give high values
Outline: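 Readout: yeast growth inhibition, expressed relative to vehicle-only wells. The test organism is a mutant strain from a panel with lesions in DNA repair or checkpoint genes.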

[12] = NCI Yeast Anticancer Drug Screen. Data for the wt2 strain (AID 169);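 note: 0% = growth of vehicle-treated yeast cultures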; details: S. cerevisiae wt2 strain growth inhibition, hits give high values
Outline: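 Growth of compound-treated yeast is measured and expressed as inhibition relative to vehicle-only controls.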

[13] = NCI Yeast Anticancer Drug Screen. Data for the mlh1 strain (AID 171);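 note: 0% = growth of vehicle-treated control cultures of the same strain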; details: S. cerevisiae mlh1 strain growth inhibition, hits give high values
Outline: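 Test agents were incubated with yeast bearing a defined DNA damage repair or cell cycle control alteration; values are growth inhibition normalised to vehicle-treated cultures.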

[14] = NCI Yeast Anticancer Drug Screen. Data for the sgs1 strain (AID 173);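 note: 0% = growth of vehicle-only control cultures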; details: S. cerevisiae sgs1 mutant, hits give high values
Outline: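 Strain with an altered DNA repair or cell cycle pathway exposed to compound. Growth then measured. Value = inhibition versus vehicle control.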

[15] = NCI Yeast Anticancer Drug Screen. Data for the mlh1 rad18 strain (AID 175); details: S. cerevisiae mlh1 rad18 strain growth inhibition, hits give high values
Outline: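 A repair-deficient yeast strain is exposed to test compound, and growth is scored relative to vehicle-treated controls.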

[16] = NCI Yeast Anticancer Drug Screen. Data for the rad18 strain (AID 177); details: S. cerevisiae rad18 mutant growth inhibition, hits give high values
Outline: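 DNA-repair-defective yeast; compound treatment; growth inhibition scored against vehicle.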

[17] = at 5.0 µM (retest, dose inferred, filed as 0.5)
[18] = at 50.0 µM (retest, dose inferred, filed as 5.0)

Measured: growth inhibition

CC1=C[C@H]2O[C@@H]3C[C@H]4OC(=O)/C=C\C=C\C(C(C)O)OCC(O)C(C)CC(=O)OC[C@@]2(C[C@@H]1O)[C@]4(C)[C@@]31CO1 (stereo partly drawn)
inactive: [1]; at 1.2 µM -21% | [1]; at 3.7 µM 2% | [2]; at 1.2 µM -13% | [2]; at 3.7 µM 24% | [3]; at 1.2 µM -29% | [3]; at 3.7 µM -43% | [3]; at 11.0 µM -31% | [3]; at 33.0 µM -46% | [3]; at 100.0 µM -55% | [4]; at 1.2 µM -54% | [4]; at 3.7 µM -7% | [5]; at 1.2 µM -23% | [5]; at 3.7 µM 17% | [5]; [17] 41% | [6]; at 1.2 µM -60% | [6]; at 3.7 µM -3% | [6]; [17] 40% | [7]; at 1.2 µM -14% | [7]; at 3.7 µM 25% | [8]; [17] 7% | [8]; [18] 12% | [9]; at 1.2 µM 13% | [9]; at 3.7 µM 24% | [9]; at 100.0 µM 18% | [10]; [17] 18% | [10]; [18] -18% | [11]; at 1.2 µM -46% | [11]; at 3.7 µM 4% | [11]; [17] 4% | [11]; [18] -8% | [12]; at 1.2 µM -12% | [12]; at 3.7 µM 8% | [13]; at 1.2 µM -73% | [13]; at 3.7 µM 3% | [14]; at 1.2 µM -42% | [14]; at 3.7 µM -17% | [15]; [17] 68% | [16]; at 1.2 µM -64% | [16]; at 3.7 µM -15%
active: [1]; at 11.0 µM 91% | [1]; at 33.0 µM 97% | [1]; at 100.0 µM 97% | [2]; at 11.0 µM 93% | [2]; at 33.0 µM 98% | [2]; at 100.0 µM 98% | [4]; at 11.0 µM 92% | [4]; at 33.0 µM 97% | [4]; at 100.0 µM 97% | [5]; at 11.0 µM 92% | [5]; at 33.0 µM 97% | [5]; [18] 98% | [5]; at 50.0 µM 91.1% | [5]; at 100.0 µM 97% | [6]; at 11.0 µM 88% | [6]; at 33.0 µM 97% | [6]; [18] 98% | [6]; at 50.0 µM 92.2% | [6]; at 100.0 µM 97% | [7]; at 11.0 µM 93% | [7]; at 33.0 µM 97% | [7]; at 100.0 µM 97% | [8]; at 50.0 µM 92.2% | [9]; at 11.0 µM 91% | [9]; at 33.0 µM 97% | [10]; at 50.0 µM 91.4% | [11]; at 11.0 µM 89% | [11]; at 33.0 µM 97% | [11]; at 50.0 µM 90.8% | [11]; at 100.0 µM 97% | [12]; at 11.0 µM 78% | [12]; at 33.0 µM 98% | [12]; at 100.0 µM 98% | [13]; at 11.0 µM 89% | [13]; at 33.0 µM 97% | [13]; at 100.0 µM 97% | [14]; at 11.0 µM 82% | [14]; at 33.0 µM 94% | [14]; at 100.0 µM 96% | [15]; [18] 98% | [15]; at 50.0 µM 89.7% | [16]; at 11.0 µM 91% | [16]; at 33.0 µM 96% | [16]; at 100.0 µM 96%

— PubChem BioAssay (NCI)
